B1: ENSMUSG00000061578.87|Ksr2 (ssRNA)
RNA: GGGAGUUCUACAGUCCGACGAUCGCUUCGAUAUCCGCAUGCUAGGGUUAAACUUGCAAACAUCUGAUUUUAGAGGUCCCAUUCCAAGAUGGAAGUCACCGGUUGCCGCUGAGCACACAAUUCUGAAGGACAGUAGGCAGUCCUGCAGGUCUUUUUUAGCACAGGGCCUCUCUGGGGACCAGUCCCUGGCCUUCACCCUUCUCCCAUUUUGUAAGAACACUGUUCUAACUCACCUCAUGCCCACGCUACCCUGGGCAACUGGAGAACACCAUAGCGUUUCAGCUGAUGUGACAUUUGGUGUGACCUCUUGCGGUCGCACUAGUGUGGAAUUCUCGGGUGUCAAGG
B2: ENSMUSG00000058297.290|Spock2|101:106 (ssRNA)
RNA: GGGAGUUCUACAGUCCGACGAUCGCUUCGAUAUCCGCAUGCUAAGAGAGAGAGAGAGAGAGAAAGAGAGAGAGAAUGAGAGAGAAUGAGAGAGAGAAUACCCGAGGGCCACCCUGAUGCCCAGGAAGAGUGAGGGCAGCCCCCACACACGUGGAAGAGGCUGGGCAGCUAGCUACUGGGGACCUUGUGCUGAGGCUUCCAGGACAAAGCCCCAGUCUGGCUCUCCCCCAGCCUCUCAGGGGCACUGGCUGGUCACAUCCACUGAGUAUUGAUCGGUUGGACUUUAGGGAAGAGCCUCCUCCUUCUCUUGCGGUCGCACUAGUGUGGAAUUCUCGGGUGUCAAGG
B3: ENSMUSG00000058297.289|Spock2|107:112 (ssRNA)
RNA: GGGAGUUCUACAGUCCGACGAUCGCUUCGAUAUCCGCAUGCUAAGAGAGAGAGAGAGAGAGAGAGAGAAAGAGAGAGAGAAUGAGAGAGAAUGAGAGAGAGAAUACCCGAGGGCCACCCUGAUGCCCAGGAAGAGUGAGGGCAGCCCCCACACACGUGGAAGAGGCUGGGCAGCUAGCUACUGGGGACCUUGUGCUGAGGCUUCCAGGACAAAGCCCCAGUCUGGCUCUCCCCCAGCCUCUCAGGGGCACUGGCUGGUCACAUCCACUGAGUAUUGAUCGGUUGGACUUUAGGGAAGAGCCUCCUCUUGCGGUCGCACUAGUGUGGAAUUCUCGGGUGUCAAGG
B4: ENSMUSG00000058297.288|Spock2|113:118 (ssRNA)
RNA: GGGAGUUCUACAGUCCGACGAUCGCUUCGAUAUCCGCAUGCUAAGAGAGAGAGAGAGAGAGAGAGAGAGAGAGAAAGAGAGAGAGAAUGAGAGAGAAUGAGAGAGAGAAUACCCGAGGGCCACCCUGAUGCCCAGGAAGAGUGAGGGCAGCCCCCACACACGUGGAAGAGGCUGGGCAGCUAGCUACUGGGGACCUUGUGCUGAGGCUUCCAGGACAAAGCCCCAGUCUGGCUCUCCCCCAGCCUCUCAGGGGCACUGGCUGGUCACAUCCACUGAGUAUUGAUCGGUUGGACUUUAGGGAAGCUCUUGCGGUCGCACUAGUGUGGAAUUCUCGGGUGUCAAGG
B5: ENSMUSG00000058297.298|Spock2|53:58 (ssRNA)
RNA: GGGAGUUCUACAGUCCGACGAUCGCUUCGAUAUCCGCAUGCUAAGAGAAUACCCGAGGGCCACCCUGAUGCCCAGGAAGAGUGAGGGCAGCCCCCACACACGUGGAAGAGGCUGGGCAGCUAGCUACUGGGGACCUUGUGCUGAGGCUUCCAGGACAAAGCCCCAGUCUGGCUCUCCCCCAGCCUCUCAGGGGCACUGGCUGGUCACAUCCACUGAGUAUUGAUCGGUUGGACUUUAGGGAAGAGCCUCCUCCUUCCCAUUCCUUUCUGCCACCCUGGAAUGGCCACCUUAAUCGUCAUCUCCCUCUUGCGGUCGCACUAGUGUGGAAUUCUCGGGUGUCAAGG
B6: ENSMUSG00000058297.293|Spock2|83:88 (ssRNA)
RNA: GGGAGUUCUACAGUCCGACGAUCGCUUCGAUAUCCGCAUGCUAAAAGAGAGAGAGAAUGAGAGAGAAUGAGAGAGAGAAUACCCGAGGGCCACCCUGAUGCCCAGGAAGAGUGAGGGCAGCCCCCACACACGUGGAAGAGGCUGGGCAGCUAGCUACUGGGGACCUUGUGCUGAGGCUUCCAGGACAAAGCCCCAGUCUGGCUCUCCCCCAGCCUCUCAGGGGCACUGGCUGGUCACAUCCACUGAGUAUUGAUCGGUUGGACUUUAGGGAAGAGCCUCCUCCUUCCCAUUCCUUUCUGCCACCUCUUGCGGUCGCACUAGUGUGGAAUUCUCGGGUGUCAAGG
B7: ENSMUSG00000058297.295|Spock2|71:76 (ssRNA)
RNA: GGGAGUUCUACAGUCCGACGAUCGCUUCGAUAUCCGCAUGCUAAAUGAGAGAGAAUGAGAGAGAGAAUACCCGAGGGCCACCCUGAUGCCCAGGAAGAGUGAGGGCAGCCCCCACACACGUGGAAGAGGCUGGGCAGCUAGCUACUGGGGACCUUGUGCUGAGGCUUCCAGGACAAAGCCCCAGUCUGGCUCUCCCCCAGCCUCUCAGGGGCACUGGCUGGUCACAUCCACUGAGUAUUGAUCGGUUGGACUUUAGGGAAGAGCCUCCUCCUUCCCAUUCCUUUCUGCCACCCUGGAAUGGCCCUCUUGCGGUCGCACUAGUGUGGAAUUCUCGGGUGUCAAGG
B8: ENSMUSG00000058297.296|Spock2|65:70 (ssRNA)
RNA: GGGAGUUCUACAGUCCGACGAUCGCUUCGAUAUCCGCAUGCUAAGAGAAUGAGAGAGAGAAUACCCGAGGGCCACCCUGAUGCCCAGGAAGAGUGAGGGCAGCCCCCACACACGUGGAAGAGGCUGGGCAGCUAGCUACUGGGGACCUUGUGCUGAGGCUUCCAGGACAAAGCCCCAGUCUGGCUCUCCCCCAGCCUCUCAGGGGCACUGGCUGGUCACAUCCACUGAGUAUUGAUCGGUUGGACUUUAGGGAAGAGCCUCCUCCUUCCCAUUCCUUUCUGCCACCCUGGAAUGGCCACCUUACUCUUGCGGUCGCACUAGUGUGGAAUUCUCGGGUGUCAAGG
B9: ENSMUSG00000058297.287|Spock2|119:124 (ssRNA)
RNA: GGGAGUUCUACAGUCCGACGAUCGCUUCGAUAUCCGCAUGCUAAGAGAGAGAGAGAGAGAGAGAGAGAGAGAGAGAGAGAAAGAGAGAGAGAAUGAGAGAGAAUGAGAGAGAGAAUACCCGAGGGCCACCCUGAUGCCCAGGAAGAGUGAGGGCAGCCCCCACACACGUGGAAGAGGCUGGGCAGCUAGCUACUGGGGACCUUGUGCUGAGGCUUCCAGGACAAAGCCCCAGUCUGGCUCUCCCCCAGCCUCUCAGGGGCACUGGCUGGUCACAUCCACUGAGUAUUGAUCGGUUGGACUUUACUCUUGCGGUCGCACUAGUGUGGAAUUCUCGGGUGUCAAGG

Over roughly 9,900 sequences, “r (bound/input frequency ratio)” has its median near 0.7; the highest 2% begin near 6.5. The entries come from a sample that favours the highest values as a whole.

TDP-43, sequence (Q13148 whole entry): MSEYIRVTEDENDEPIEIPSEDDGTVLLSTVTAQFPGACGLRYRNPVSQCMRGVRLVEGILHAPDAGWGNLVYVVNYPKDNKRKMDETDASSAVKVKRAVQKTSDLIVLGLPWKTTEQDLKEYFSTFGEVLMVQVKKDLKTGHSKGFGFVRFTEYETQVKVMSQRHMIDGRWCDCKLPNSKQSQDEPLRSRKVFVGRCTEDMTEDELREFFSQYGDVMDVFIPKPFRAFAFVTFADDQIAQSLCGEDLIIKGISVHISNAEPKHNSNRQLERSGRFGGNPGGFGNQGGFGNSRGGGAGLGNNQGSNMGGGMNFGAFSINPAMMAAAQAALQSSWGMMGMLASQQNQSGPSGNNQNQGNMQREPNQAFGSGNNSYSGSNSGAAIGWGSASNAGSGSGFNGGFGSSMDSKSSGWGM

In this experiment the target is TDP-43 (Homo sapiens, UniProt Q13148 1-414). The experiment is described as follows: RNA Bind-n-Seq with designed 260-mer pool; 25 mM Tris-HCl, 150 mM KCl, 3 mM MgCl2, BSA (printed 500 mg/mL), 20 units/mL SUPERase IN; pH not stated; 500 nM RNA pool, 1 h, 4 C; TDP-43 5, 50, 500 nM; high values mean tight binding. The following applies: protein: recombinant; tags: SBP (GST cleaved off with PreScission; pGEX-GST-SBP). The procedure, abridged:
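An in vitro-transcribed pool of 260-nt 3′ UTR oligos (500 nM) was incubated for 1 h at 4 °C with recombinant SBP-tagged TDP-43 at 5, 50 or 500 nM held on streptavidin beads. The buffer contained 25 mM Tris-HCl, 150 mM KCl, 3 mM MgCl2, BSA and SUPERase IN. Biotin-eluted bound RNA was sequenced, and binding, R, is each oligo's normalized read abundance in the bound sample over that in input.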
B1: the binding signal is 0.338 R (bound/input frequency ratio).
In the case of B2 it was 8.37 R (bound/input frequency ratio).
In the case of B3 it was 7.59 R (bound/input frequency ratio); in that of B4, 7.71 R (bound/input frequency ratio).
As for B5, the figure is 2.36 R (bound/input frequency ratio); as for B6, 3.42 R (bound/input frequency ratio); as for B7, 3.59 R (bound/input frequency ratio).
In the case of B8, the binding signal was 4.88 R (bound/input frequency ratio).
With B9, the binding signal was 7.84 R (bound/input frequency ratio).

The record behind these values is paper PMC12864922, “TDP-43 directly inhibits mRNA accumulation in neurites through modulation of mRNA stability”.
